Common to all, as to test: DAPPL (digital affinity profiling via proximity ligation, sequencing); 10 mM Tris-HCl pH 7.5, 50 mM NaCl, 1 mM DTT, 4% glycerol, room temperature, 30 min; GST-TFs on glutathione beads, 16-mer random dsDNA library, 0.1% formaldehyde crosslink after washing; high values mean tight binding
In one test the target is T1, FEV (Homo sapiens, UniProt Q99581 1-238).
T1 sequence: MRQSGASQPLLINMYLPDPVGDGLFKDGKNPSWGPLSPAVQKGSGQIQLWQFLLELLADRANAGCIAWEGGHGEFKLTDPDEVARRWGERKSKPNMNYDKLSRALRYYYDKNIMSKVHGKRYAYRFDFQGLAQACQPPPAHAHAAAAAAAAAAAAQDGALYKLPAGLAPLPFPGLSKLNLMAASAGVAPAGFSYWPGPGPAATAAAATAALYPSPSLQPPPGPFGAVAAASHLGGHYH
The following applies: protein: recombinant; tags: N-terminal GST; dsDNA, one strand shown. In outline:
(§1)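 Human transcription factors fused to GST were expressed in yeast, captured on glutathione beads, given DNA barcodes and pooled with a GST-only negative control. Pools were incubated with 200 nmole of a 16-mer random double-stranded DNA library in Tris/NaCl/DTT/glycerol buffer at room temperature for 30 min. They were then washed, crosslinked with 0.1% formaldehyde, proximity-ligated (BsaI/T4 ligase, 1 h, 37 °C), PCR-amplified and sequenced on an Illumina NextSeq500. Binding signal is each 6-mer's read frequency for a factor divided by its frequency for the GST control.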

The target in the next test is ETV5 (Homo sapiens, UniProt P41161 1-510). The following applies: protein: recombinant; tags: N-terminal GST; dsDNA, one strand shown. In outline: as §1
In another test the target is HSF1 (Homo sapiens, UniProt Q00613 1-529). The following applies: protein: recombinant; tags: N-terminal GST; chain copies: 3; dsDNA, one strand shown. In outline: as §1
In a further test the target is T2, SPIC (Homo sapiens, UniProt Q8N5J4 1-248).
T2 sequence: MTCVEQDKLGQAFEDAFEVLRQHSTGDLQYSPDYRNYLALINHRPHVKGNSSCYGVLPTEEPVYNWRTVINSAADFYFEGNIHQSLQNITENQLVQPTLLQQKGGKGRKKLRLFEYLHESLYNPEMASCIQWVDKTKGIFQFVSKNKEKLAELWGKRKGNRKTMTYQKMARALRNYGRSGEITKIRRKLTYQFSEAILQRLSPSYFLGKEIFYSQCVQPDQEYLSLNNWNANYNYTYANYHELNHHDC
The following applies: protein: recombinant; tags: N-terminal GST; dsDNA, one strand shown. The gist of the method: as §1

Another test deals with ELF4 (Homo sapiens, UniProt Q99607 1-663). The following applies: protein: recombinant; tags: N-terminal GST; dsDNA, one strand shown. In outline:
as §1

A further test deals with T3, ELK4 (Homo sapiens, UniProt P28324-2 1-405).
T3 sequence: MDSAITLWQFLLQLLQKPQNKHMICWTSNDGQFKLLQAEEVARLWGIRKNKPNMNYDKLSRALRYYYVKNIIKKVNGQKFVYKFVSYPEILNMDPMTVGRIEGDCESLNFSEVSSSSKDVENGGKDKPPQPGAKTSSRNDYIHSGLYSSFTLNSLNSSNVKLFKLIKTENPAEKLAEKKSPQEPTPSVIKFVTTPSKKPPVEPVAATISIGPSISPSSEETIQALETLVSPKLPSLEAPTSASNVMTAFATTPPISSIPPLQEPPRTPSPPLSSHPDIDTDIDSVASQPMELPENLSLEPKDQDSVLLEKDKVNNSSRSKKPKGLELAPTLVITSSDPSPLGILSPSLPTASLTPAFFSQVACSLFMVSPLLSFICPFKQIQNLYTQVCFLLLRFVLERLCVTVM
The following applies: protein: recombinant; tags: N-terminal GST; dsDNA, one strand shown. The gist of the method: as §1

The target in the next test is T4, ETV2 (Homo sapiens, UniProt O00321 1-342).
T4 sequence: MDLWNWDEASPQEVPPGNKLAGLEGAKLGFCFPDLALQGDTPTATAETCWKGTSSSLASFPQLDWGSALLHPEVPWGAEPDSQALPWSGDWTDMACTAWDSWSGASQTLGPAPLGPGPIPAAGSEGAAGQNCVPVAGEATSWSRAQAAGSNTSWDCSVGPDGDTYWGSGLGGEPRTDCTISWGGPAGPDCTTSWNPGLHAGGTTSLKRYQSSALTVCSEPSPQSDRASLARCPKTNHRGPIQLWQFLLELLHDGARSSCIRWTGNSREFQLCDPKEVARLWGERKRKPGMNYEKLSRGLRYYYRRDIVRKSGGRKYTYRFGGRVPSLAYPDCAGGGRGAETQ
The following applies: protein: recombinant; tags: N-terminal GST; dsDNA, one strand shown. In outline:
as §1

A further test deals with T5, ELF3 (Homo sapiens, UniProt P78545 1-371).
T5 sequence: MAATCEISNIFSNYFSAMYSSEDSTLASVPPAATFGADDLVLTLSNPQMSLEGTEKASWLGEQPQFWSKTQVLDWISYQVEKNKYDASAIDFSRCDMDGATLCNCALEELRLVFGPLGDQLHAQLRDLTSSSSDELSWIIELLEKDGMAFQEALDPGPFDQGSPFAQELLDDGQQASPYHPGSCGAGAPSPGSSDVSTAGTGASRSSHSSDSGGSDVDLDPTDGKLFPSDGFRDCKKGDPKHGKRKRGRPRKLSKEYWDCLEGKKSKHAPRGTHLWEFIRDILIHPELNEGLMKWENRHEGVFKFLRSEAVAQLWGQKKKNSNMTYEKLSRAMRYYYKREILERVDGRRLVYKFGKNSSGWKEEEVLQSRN
The following applies: protein: recombinant; tags: N-terminal GST; dsDNA, one strand shown. In outline:
as §1

Another test deals with CRX (Homo sapiens, UniProt O43186 1-299). The following applies: protein: recombinant; tags: N-terminal GST; dsDNA, one strand shown. The gist of the method: as §1
The next test deals with ETV1 (Homo sapiens, UniProt P50549 1-477). The following applies: protein: recombinant; tags: N-terminal GST; dsDNA, one strand shown. In outline: as §1
For a further test, the target named is T6, ERF (Homo sapiens, UniProt P50548 1-548).
T6 sequence: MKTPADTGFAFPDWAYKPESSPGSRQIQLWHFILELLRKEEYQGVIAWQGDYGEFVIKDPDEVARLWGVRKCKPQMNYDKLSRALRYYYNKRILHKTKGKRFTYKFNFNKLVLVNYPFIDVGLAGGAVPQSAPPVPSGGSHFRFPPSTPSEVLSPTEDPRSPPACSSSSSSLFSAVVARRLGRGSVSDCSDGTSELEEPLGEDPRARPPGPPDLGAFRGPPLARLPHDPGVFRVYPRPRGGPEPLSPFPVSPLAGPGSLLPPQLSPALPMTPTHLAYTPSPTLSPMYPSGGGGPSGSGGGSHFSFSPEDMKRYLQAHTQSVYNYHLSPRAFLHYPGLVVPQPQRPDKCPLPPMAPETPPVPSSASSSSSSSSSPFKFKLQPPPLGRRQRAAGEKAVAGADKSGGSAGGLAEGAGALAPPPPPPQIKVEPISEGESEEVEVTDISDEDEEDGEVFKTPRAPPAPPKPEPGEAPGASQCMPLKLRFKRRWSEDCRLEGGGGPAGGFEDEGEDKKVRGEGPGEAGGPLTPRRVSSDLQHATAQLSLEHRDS
The following applies: protein: recombinant; tags: N-terminal GST; dsDNA, one strand shown. In outline: as §1

Another test concerns the target T7, ETV3L (Homo sapiens, UniProt Q6ZN32 1-361).
T7 sequence: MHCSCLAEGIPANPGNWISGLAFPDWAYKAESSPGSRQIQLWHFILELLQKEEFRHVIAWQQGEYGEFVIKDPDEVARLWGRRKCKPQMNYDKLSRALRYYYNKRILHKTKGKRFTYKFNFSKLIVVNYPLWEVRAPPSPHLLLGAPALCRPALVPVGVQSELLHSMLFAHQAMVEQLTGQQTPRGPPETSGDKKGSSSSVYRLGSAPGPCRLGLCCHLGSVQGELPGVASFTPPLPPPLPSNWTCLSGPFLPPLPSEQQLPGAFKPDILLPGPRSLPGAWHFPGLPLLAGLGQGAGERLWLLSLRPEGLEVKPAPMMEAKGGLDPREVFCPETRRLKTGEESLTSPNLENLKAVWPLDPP
The following applies: protein: recombinant; tags: N-terminal GST; dsDNA, one strand shown. The gist of the method:
as §1

In the next test the target is T8, ETS2 (Homo sapiens, UniProt P15036 1-469).
T8 sequence: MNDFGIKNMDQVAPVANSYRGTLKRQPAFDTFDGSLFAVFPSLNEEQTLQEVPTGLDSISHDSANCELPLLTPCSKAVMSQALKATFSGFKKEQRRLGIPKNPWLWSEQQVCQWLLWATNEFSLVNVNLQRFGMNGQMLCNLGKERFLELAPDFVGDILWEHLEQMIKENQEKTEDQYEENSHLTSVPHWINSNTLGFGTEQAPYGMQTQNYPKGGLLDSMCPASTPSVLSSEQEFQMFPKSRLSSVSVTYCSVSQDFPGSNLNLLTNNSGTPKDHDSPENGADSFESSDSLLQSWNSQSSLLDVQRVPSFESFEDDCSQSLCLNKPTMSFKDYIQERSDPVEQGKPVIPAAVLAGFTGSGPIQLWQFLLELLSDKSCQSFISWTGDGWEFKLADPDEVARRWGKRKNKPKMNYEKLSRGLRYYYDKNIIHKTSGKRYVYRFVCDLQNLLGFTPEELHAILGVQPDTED
The following applies: protein: recombinant; tags: N-terminal GST; dsDNA, one strand shown. The gist of the method: as §1

The target of the next test is T9, SPDEF (Homo sapiens, UniProt O95238 1-335).
T9 sequence: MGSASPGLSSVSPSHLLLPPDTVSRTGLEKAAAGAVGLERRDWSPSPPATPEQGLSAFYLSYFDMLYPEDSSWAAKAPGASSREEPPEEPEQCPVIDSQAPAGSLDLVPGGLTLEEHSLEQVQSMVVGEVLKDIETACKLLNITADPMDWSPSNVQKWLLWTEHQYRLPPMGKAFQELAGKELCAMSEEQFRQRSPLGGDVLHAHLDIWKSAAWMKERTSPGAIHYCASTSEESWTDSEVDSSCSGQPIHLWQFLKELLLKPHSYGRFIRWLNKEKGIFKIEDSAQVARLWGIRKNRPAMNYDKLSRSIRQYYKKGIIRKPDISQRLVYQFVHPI
The following applies: protein: recombinant; tags: N-terminal GST; dsDNA, one strand shown. The gist of the method: as §1

Another test deals with T10, ETV7 (Homo sapiens, UniProt Q9Y603 1-341).
T10 sequence: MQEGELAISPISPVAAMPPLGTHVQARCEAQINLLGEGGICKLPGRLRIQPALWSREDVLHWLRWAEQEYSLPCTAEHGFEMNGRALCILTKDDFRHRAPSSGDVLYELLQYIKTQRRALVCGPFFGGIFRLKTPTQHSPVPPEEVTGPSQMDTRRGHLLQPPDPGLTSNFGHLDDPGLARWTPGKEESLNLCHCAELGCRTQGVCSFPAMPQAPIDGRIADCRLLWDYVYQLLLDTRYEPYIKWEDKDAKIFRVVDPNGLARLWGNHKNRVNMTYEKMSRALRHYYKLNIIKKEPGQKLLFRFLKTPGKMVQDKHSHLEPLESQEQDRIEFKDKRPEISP
The following applies: protein: recombinant; tags: N-terminal GST; dsDNA, one strand shown. In outline: as §1

The target in a further test is T11, ELF5 (Homo sapiens, UniProt Q9UKW6-2 1-255).
T11 sequence: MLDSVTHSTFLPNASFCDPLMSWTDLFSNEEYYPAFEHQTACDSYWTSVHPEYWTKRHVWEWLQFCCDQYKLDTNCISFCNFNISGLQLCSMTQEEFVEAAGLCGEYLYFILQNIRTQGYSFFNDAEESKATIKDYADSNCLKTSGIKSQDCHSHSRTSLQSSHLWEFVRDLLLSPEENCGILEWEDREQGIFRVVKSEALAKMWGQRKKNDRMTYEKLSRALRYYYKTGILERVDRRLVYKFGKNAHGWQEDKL
The following applies: protein: recombinant; tags: N-terminal GST; dsDNA, one strand shown. The gist of the method: as §1

Another test addresses T12, ETV3 (Homo sapiens, UniProt P41162-2 1-143).
T12 sequence: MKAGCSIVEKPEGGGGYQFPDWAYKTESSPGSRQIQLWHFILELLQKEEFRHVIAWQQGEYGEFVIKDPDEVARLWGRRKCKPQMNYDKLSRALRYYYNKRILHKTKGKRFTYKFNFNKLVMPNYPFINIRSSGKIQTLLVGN
The following applies: protein: recombinant; tags: N-terminal GST; dsDNA, one strand shown. The gist of the method:
as §1

Another test addresses ETV6 (Homo sapiens, UniProt P41212 1-452). The following applies: protein: recombinant; tags: N-terminal GST; dsDNA, one strand shown. The gist of the method: as §1

ETV6, sequence (P41212 whole entry): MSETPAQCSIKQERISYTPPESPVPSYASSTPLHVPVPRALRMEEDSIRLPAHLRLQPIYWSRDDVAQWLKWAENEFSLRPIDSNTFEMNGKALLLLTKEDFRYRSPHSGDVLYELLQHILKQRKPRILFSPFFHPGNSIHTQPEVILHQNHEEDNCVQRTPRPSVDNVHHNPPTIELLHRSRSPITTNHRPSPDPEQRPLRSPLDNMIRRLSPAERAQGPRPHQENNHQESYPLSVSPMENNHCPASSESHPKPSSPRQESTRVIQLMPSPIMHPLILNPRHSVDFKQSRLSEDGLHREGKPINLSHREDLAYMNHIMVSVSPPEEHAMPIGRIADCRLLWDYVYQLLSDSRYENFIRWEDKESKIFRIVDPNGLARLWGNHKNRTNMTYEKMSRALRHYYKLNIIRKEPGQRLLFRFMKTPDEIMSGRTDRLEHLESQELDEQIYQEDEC
HSF1, sequence (Q00613 whole entry): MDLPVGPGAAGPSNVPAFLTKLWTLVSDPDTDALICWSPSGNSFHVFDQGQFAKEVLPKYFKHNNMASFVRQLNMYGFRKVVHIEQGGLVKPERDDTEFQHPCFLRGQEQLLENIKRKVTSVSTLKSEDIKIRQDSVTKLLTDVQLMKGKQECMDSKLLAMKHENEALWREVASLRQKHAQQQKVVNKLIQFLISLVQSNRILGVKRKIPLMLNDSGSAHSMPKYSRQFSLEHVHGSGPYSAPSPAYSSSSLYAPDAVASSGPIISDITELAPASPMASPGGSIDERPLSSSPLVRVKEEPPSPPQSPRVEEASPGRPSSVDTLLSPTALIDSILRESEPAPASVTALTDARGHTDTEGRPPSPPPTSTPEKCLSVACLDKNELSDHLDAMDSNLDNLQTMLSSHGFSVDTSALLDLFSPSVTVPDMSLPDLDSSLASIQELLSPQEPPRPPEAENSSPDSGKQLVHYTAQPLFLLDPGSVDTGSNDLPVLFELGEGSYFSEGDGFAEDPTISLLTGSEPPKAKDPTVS
ETV1, sequence (P50549 whole entry): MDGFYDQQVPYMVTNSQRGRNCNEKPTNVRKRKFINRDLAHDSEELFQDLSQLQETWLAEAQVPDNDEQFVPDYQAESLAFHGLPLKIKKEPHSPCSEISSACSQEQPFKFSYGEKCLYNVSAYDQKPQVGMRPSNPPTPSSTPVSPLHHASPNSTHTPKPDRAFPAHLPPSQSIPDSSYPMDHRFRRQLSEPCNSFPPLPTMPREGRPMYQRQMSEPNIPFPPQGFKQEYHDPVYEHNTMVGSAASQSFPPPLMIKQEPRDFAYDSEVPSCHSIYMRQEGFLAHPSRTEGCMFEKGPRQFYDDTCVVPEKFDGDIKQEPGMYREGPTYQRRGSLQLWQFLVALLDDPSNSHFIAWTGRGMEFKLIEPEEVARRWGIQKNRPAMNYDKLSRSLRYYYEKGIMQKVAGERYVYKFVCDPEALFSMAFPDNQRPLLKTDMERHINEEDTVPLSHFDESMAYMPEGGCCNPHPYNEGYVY
ETV5, sequence (P41161 whole entry): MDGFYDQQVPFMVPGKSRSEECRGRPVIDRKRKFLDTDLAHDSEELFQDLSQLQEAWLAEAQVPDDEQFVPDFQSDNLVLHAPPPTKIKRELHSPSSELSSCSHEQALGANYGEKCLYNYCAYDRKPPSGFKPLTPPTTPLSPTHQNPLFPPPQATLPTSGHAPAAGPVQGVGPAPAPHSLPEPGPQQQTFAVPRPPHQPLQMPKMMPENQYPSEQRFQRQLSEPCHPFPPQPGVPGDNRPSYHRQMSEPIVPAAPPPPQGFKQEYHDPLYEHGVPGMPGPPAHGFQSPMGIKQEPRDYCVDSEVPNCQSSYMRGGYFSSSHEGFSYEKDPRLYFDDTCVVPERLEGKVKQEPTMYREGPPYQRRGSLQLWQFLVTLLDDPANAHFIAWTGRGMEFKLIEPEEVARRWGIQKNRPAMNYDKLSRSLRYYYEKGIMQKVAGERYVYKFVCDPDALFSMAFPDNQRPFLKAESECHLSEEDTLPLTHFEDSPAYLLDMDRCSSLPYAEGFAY
ELF4, sequence (Q99607 whole entry): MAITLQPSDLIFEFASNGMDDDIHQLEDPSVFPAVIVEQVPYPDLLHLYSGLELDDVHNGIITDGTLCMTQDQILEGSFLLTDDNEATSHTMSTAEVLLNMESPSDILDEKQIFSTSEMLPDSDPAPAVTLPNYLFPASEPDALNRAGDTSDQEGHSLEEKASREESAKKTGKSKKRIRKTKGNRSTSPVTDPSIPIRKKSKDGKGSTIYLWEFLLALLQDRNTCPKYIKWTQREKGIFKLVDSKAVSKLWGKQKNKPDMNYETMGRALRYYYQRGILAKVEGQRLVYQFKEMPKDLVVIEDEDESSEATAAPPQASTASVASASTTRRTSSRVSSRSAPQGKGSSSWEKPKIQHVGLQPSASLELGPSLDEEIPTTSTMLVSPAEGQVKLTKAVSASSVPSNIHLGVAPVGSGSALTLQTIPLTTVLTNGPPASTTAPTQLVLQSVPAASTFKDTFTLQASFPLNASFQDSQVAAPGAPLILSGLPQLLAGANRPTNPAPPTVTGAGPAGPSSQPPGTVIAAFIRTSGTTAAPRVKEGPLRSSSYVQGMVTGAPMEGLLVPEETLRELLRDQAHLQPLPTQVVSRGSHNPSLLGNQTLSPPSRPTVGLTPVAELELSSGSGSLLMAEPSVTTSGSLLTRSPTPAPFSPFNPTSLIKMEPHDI
CRX, sequence (O43186 whole entry): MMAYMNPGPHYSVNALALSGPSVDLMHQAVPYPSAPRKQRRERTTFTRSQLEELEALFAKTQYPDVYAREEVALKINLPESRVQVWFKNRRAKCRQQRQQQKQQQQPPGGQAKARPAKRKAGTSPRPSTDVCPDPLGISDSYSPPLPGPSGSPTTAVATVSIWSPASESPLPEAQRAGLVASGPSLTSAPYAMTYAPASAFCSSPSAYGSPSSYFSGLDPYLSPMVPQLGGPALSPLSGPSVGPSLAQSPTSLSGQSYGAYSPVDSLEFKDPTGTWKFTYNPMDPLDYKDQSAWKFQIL

ACTAAA: the binding signal in the test with FEV is 1.24 fold enrichment (6-mer frequency, TF over GST control); in the test with ETV5, 1.24 fold enrichment (6-mer frequency, TF over GST control); with HSF1 it was 1.37 fold enrichment (6-mer frequency, TF over GST control); in the test with SPIC it was 1.14 fold enrichment (6-mer frequency, TF over GST control); in the test with ELF4, 1.31 fold enrichment (6-mer frequency, TF over GST control); with ELK4, 1.4 fold enrichment (6-mer frequency, TF over GST control). For the same sequence, the binding signal with ETV2 was 1.24 fold enrichment (6-mer frequency, TF over GST control); with ELF3, 1.33 fold enrichment (6-mer frequency, TF over GST control); in the test with CRX it was 1.6 fold enrichment (6-mer frequency, TF over GST control); with ETV1, 1.31 fold enrichment (6-mer frequency, TF over GST control); in the test with ERF it was 1.27 fold enrichment (6-mer frequency, TF over GST control); with ETV3L, 1.32 fold enrichment (6-mer frequency, TF over GST control). Also, the binding signal was 1.3 fold enrichment (6-mer frequency, TF over GST control) with ETS2; 1.25 fold enrichment (6-mer frequency, TF over GST control) with SPDEF; 1.24 fold enrichment (6-mer frequency, TF over GST control) with ETV7; 1.28 fold enrichment (6-mer frequency, TF over GST control) with ELF5; 1.21 fold enrichment (6-mer frequency, TF over GST control) with ETV3; 1.28 fold enrichment (6-mer frequency, TF over GST control) in the test with ETV6.

Values taken from PMC7862700, “An all-to-all approach to the identification of sequence-specific readers for epigenetic DNA modifications on cytosine”.
